In the library only some 8.8% were active in any assay of this set; here they are far more common.
KB-V1 cytotox: KB-V1 MDR subline cytotoxicity | KB-V1 MDR cells viability, CellTiter-Glo, 72 h | Potency, µM (titrated, usually from 46.1 µM), most hits filed as cytotoxic | 3.4% of 400,000 active; also: potency is read from the fitted curve at half-maximal effect; nearly all actives have a fitted effect of over 60% in size
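Drug-selected KB-V1 cells, grown in DMEM lacking phenol red with 10% FBS, receive compound titrations; after three days at 37 degrees C, surviving cell ATP is quantified by CellTiter-Glo luminescence and responses normalized and curve-fitted.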
HT1080 IDH1KD tx: HT-1080 IDH1 knockdown cell toxicity (counter line) | HT-1080 IDH1 knockdown viability, ATP luminescence, 48 h | Potency, µM (top dose mostly 46.1 µM), for the others: at the top dose activity, negative = toxicity, most hits filed as cytotoxic | 2% of 360,000 active | AID 686971;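 also: potency is read from the fitted curve at half-maximal effect; 0% = DMSO wells and -100% = cell-free medium wells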
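Using the IDH1-knockdown HT-1080 line run in the same batch and compound series as the NT line, viability after 48 h at 37 °C was determined by CellTiter-Glo luminescence and expressed as % activity.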
HT1080-NT tox: kills 2HG-producing HT-1080-NT fibrosarcoma cells | 1.6% of 360,000 active | HT-1080-NT fibrosarcoma viability, CellTiter-Glo ATP luminescence, 48 h | Potency, µM (series often up to 46.1 µM), for inactives: at the top dose activity, negative = less viability, most hits filed as cytotoxic;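 also: NT is the 2HG producing partner of a matched IDH1 knockdown line; potency is read from the fitted curve at half-maximal effect; 0% = DMSO-treated cells and -100% = media-only wells without cells; nearly all actives have a fitted effect of over 55% in size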
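Viability of the 2HG-overproducing fibrosarcoma line after 48 hours of compound exposure at 37 degrees C was determined by luminescence with CellTiter-Glo, and concentration-effect curves were then fitted and categorized.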
KB-3-1 tox: kills parental KB-3-1 adenocarcinoma cells | 1.4% of 400,000 active | KB-3-1 viability, CellTiter-Glo ATP luminescence, 72 h | Potency, µM (top dose mostly 46.1 µM), most hits filed as cytotoxic | AID 1347075; also: potency is read from the fitted curve at half-maximal effect; nearly all actives have a fitted effect of over 60% in size
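Here the drug-naive KB-3-1 line serves as comparator for MDR sub-line selectivity; cells received compound titrations, 72 h at 37 °C, then CellTiter-Glo readout.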
IL1B secr inh: blocks inflammasome-driven IL-1 beta release; THP-1 LPS/ATP IL-1B secretion, AlphaLISA, 16 h; hits give low values; 4.7% of 360,000 active; activity change, % at 57.5 µM; in the data active = activity change below about -50%; inconclusive = mostly about -30% to -49%
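THP-1 cells pretreated 1 hr with compounds (up to 57.5 uM final), then stimulated with LPS (250 ng/mL final) plus ATP (1.25 mM final); secreted IL-1B measured by AlphaLISA after 16 hr, decreased signal indicating inhibition.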
The depositor's hits bear a star; i = inactive; ? = inconclusive; . = not tested or not shown. Unless noted, calls follow the shape of the dose curve; as a rule, active = well fitted curve in the direction sought with a large enough effect; inconclusive = small, poorly fitted or top-dose-only effect, or another doubt; inactive = no such curve, though single readings can be large; an effect the other way counts as inactive or inconclusive. Unless noted, % is scaled to controls: 0 for no effect and ±100 for the full control effect.

SMILES	KB-V1 cytotox	HT1080 IDH1KD tx	HT1080-NT tox	KB-3-1 tox	IL1B secr inh
CCOc1cc(C(=O)OCC(=O)Nc2cccc(S(=O)(=O)NC3=NCCCCC3)c2)cc(OCC)c1OCC	8.2µM*	0%	-2%	i	?
CN(c1ccccc1C(=O)Nc1ccccc1C(=O)NCc1ccco1)S(C)(=O)=O	15µM*	26%	2%	i	-9
CCCCCCNS(=O)(=O)c1ccc(NC(=O)C2CCCO2)cc1 (configuration not stated)	i	3%	1%	i	6
CSc1cccc(NC(=S)N2CCCN(Cc3cccc(Cl)c3)C2)c1	?	?	?	i	-82*
O=C(OCC(=O)N1CCCCC1)c1cc(=O)[nH]c2ccccc12	i	9%	0%	i	14
COCCn1c(C)cc(C(=O)CSc2nc(C)cc(C)c2C#N)c1C	?	-13%	-13%	i	-52*
O=C(/C=C/c1ccccc1)Nc1ccc(Cl)cn1	?	4.6µM*	?	18µM*	0
CSCCC(NS(=O)(=O)c1ccccc1F)C(=O)OCc1ccccc1Cl (configuration not stated)	i	-3%	-8%	i	3
COc1ccc(NS(=O)(=O)c2ccc(N3CCCCS3(=O)=O)cc2)cc1Cl	i	.	.	?	.
Cc1ccc2c(c1)nnn2C1CCN(S(=O)(=O)c2ccc(C(=O)N(C)C3CCCCC3)cc2)CC1	?	-16%	-3%	?	-73*
Cc1ccc(C)c(C(C)NC(=O)c2ccc(Br)o2)c1 (configuration not stated)	?	2%	-3%	i	-57*
Cc1cncn1CCc1nc2c3ccccc3nc(SCC(=O)Nc3cccc(Cl)c3)n2n1	?	-17%	-17%	?	-97*
O=C(NCc1cccs1)c1ccc([N+](=O)[O-])cc1Cl	i	19%	2%	i	-8
CN(C)C(=O)C1Cc2ccccc2CN1S(=O)(=O)c1ccc(F)cc1 (configuration not stated)	i	-7%	-9%	i	6
O=C(CSCC(=O)NN=Cc1ccccc1O)NN=Cc1ccccc1O	.	21µM*	?	.	38
Oc1ccc(O)c(Cc2nc3ccccc3s2)c1	?	16µM*	?	?	-55*
CC(C)C[C@@H](CN1CCC[C@H]1CN1C(=O)C(=O)NC[C@@H]1Cc1ccc(O)cc1)N1C[C@H](Cc2ccccc2)N(CC2CCCCC2)C(=O)C1=O	i	?	?	?	-1
Cc1cc2ncn(-c3ncnc4sc5c(c34)CCC(C)C5)c2cc1C (configuration not stated)	13µM*	-3%	14%	i	10
N=c1c2c3c(sc2ncn1N)CCC3	i	-20%	-13%	i	44
O=C(Nc1ccc2nc(C3CC3)n(Cc3ccc(F)cc3)c(=O)c2c1)c1ccco1	?	-18%	-13%	i	-51*
CC(=O)Cc1nsc(NC(=O)c2ccc(-c3cccc(C(F)(F)F)c3)o2)n1	5.8µM*	-15%	-15%	?	27
CC1(C)Cc2c(ccc3ccccc23)C(c2cc3ccccc3oc2=O)=N1	i	?	?	?	-25
COc1ccccc1/C=C1\CCCC2=C1Nc1nnnn1C2c1ccccc1OC (configuration not stated)	8.2µM*	?	-16%	?	-101*
COc1ccccc1CNS(=O)(=O)c1cc(C(=O)N(C)Cc2cccnc2)c(Cl)cc1Cl	5.2µM*	-10%	1%	?	12
CCOc1ccc(NC(=O)NCCc2c(C)nn(C)c2C)cc1	i	.	.	i	.
CCn1c(=N)n(CC(=O)c2ccc(Br)s2)c2ccccc21	i	?	?	i	0

Bioassay records: PubChem BioAssay, National Center for Advancing Translational Sciences (NCATS)
